Rows were chosen to be rich in hits. Some 10% of all compounds tested hit in one or more screens of this group.
Lamin A splicing: changes lamin A minigene splicing in HeLa cells; HeLa LMNA splicing GFP/RFP minigene ratio, 48 h; Potency, µM (top dose mostly 46.1 µM), for the others: at the highest dose ratio change, negative = inhibition, most hits filed as inhibitors; hit rate 0.01% among 200,000; AID 1487; active = well fitted inhibition curve with a large enough effect in the signal ratio, with a control signal flat, not every such curve was filed as active; inconclusive = small, poorly fitted or top-dose-only effect, or effect the other way, or a change in a side signal; the % refers to the signal ratio; also: potency is read from the fitted curve at half-maximal effect
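S3 HeLa stable clones carrying a lamin A-EGFP splicing minigene plus DsRed2 were seeded at 600 cells/well in Opti-MEM with 2% FBS, pin-dosed and incubated 48 h at 37°C. Acumen cytometry (488 nm) gave the GFP/RFP total-intensity ratio.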
12-hLO inh: blocks human 12-lipoxygenase activity; AID 1452; purified 12-hLO, xylenol orange hydroperoxide absorbance; Potency, µM (titrated, usually from 57.1 µM), for inactives: top-dose activity change, negative = inhibition, actives largely listed as inhibitors; hit rate 0.12% among 150,000; P18054; active = well fitted inhibition curve with a large enough effect; inconclusive = small, poorly fitted or top-dose-only effect; also: potency is read from the fitted curve at half-maximal effect; nearly all actives have a fitted effect of over 55% in size
Target sequence (P18054 whole entry, looked up): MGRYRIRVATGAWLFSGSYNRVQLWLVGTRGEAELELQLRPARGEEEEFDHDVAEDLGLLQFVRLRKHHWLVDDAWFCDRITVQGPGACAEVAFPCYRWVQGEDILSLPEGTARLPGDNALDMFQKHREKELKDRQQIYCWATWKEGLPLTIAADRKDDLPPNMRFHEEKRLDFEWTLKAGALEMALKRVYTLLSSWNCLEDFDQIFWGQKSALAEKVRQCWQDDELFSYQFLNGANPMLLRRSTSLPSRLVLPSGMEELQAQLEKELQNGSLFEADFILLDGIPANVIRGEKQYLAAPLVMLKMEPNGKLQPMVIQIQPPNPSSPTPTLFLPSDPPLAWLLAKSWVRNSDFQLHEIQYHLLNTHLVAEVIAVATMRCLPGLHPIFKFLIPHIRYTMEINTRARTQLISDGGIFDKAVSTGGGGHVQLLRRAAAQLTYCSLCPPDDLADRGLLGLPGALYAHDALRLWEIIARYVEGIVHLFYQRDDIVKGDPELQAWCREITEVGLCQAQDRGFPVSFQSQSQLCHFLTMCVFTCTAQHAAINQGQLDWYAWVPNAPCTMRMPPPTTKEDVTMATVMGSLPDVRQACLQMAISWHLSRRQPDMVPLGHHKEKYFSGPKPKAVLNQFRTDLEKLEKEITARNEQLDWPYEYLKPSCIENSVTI
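Hydroperoxide formation by human 12-lipoxygenase from 40 uM arachidonic acid was followed colorimetrically via ferric-xylenol orange complex, using the 573/405 nm absorbance ratio. Enzyme concentration was 150 nM, with 30 min reaction at room temperature.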
HPGD block: HPGD (human) dehydrogenase inhibition; hit rate 4.3% among 150,000; P15428; Potency, µM, inactives show at the top dose activity change, negative = inhibition, hits mostly inhibitors; purified HPGD, NADH fluorescence kinetic, PGE2 substrate; also: potency is read from the fitted curve at half-maximal effect
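NADH formation kinetics: reaction with 30 uM PGE2 and 1 mM NAD+ (final), 20 nM enzyme, Tris-HCl pH 8 with Tween 20, after 15 min compound preincubation at room temperature. Fluorescence change, last versus first of five reads.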
PNC inhibitor: inhibitors of perinucleolar compartment assembly; hit rate 3.1% among 140,000; PC3M PTB-GFP, PNC prevalence imaging, 16 h; active compounds read low; activity change (PNC), negative = inhibition, % at 10 µM;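 active = readout at or below -70, meaning at least 70% loss of cells showing the perinucleolar compartment, a nuclear body marking cancer cells; inconclusive = readout between -30 and a set limit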;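 also: plate controls were DMSO wells for no effect and camptothecin positive control wells for full effect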
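PC3M cells stably expressing PTB-GFP, 750–1000 cells/well, treated 16 h at 37 °C with compound (23 nl of library stock), in duplicate. After paraformaldehyde fixation and Hoechst stain, imaged at 20x; PNC prevalence scored by image analysis.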
ALDH1A1 block: blocks purified human ALDH1A1 activity; P00352; Purified ALDH1A1, NADH fluorescence, propionaldehyde substrate; Potency, µM (titrated, usually from 75.3 µM), inactives show at the top dose activity, negative = inhibition, hits mostly inhibitors; hit rate 7.3% among 220,000; AID 1030;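 also: potency is read from the fitted curve at half-maximal effect; plate controls were no enzyme wells and a reference inhibitor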
* hit, by the source's call; ? = inconclusive; / = no result given; [ ] = dose if it differs, or a comment. Unless noted, calls follow the shape of the dose curve; as a rule, active = well fitted inhibition curve with a large enough effect (not every such curve was filed as active); inconclusive = small, poorly fitted or top-dose-only effect, or another doubt; inactive = no such curve, though single readings can be large or run the other way. Unless noted, % is scaled to controls: 0 for no effect and ±100 for the full control effect.

SMILES | Lamin A splicing | 12-hLO inh | HPGD block | PNC inhibitor | ALDH1A1 block
CCCCCC(=O)Nc1sc(C)c(C)c1C#N | ? | -10% | 25µM* | ? | 10µM*
CN(C)CCN(C)Cc1ccc2c(c1)Cc1ccccc1-2 | 23% | -2% | -15% | 30 | 11µM*
COC(=O)CC1C(=O)NCCN1C(=S)Nc1ccccc1 (configuration not stated) | -3% | 1% | -14% | 90 | -8%
COC(=O)c1sc2cccc(F)c2c1S(=O)(=O)Nc1ccc(C)cc1Cl | -10%[46 µM] | / | / | / | /
O=C(CCC1N=C2c3ccccc3N=C(SCc3ccccc3F)N2C1=O)NC1CCCCC1 (configuration not stated) | 7%[46 µM] | / | / | / | /
COc1ccccc1C(=O)NCCn1cc(SCC(=O)Nc2nnc(C)s2)c2ccccc21 | -4% | -1% | -15% | ? | 0.32µM*
Cc1ccc(NC(=O)CSc2ncc3ccccn23)cc1C | / | / | / | / | 3.2µM*
C=C(CC(=O)OC)C[C@]1(CC(=O)OC)CC2(CC=C(C)C)C(=O)C(C(=O)c3ccccc3)=C(OC(=O)c3ccc(Br)cc3)C(CC=C(C)C)(C1)C2=O (some centres not stated) | / | / | / | / | 2%[13.5 µM]
COc1ccc2c(c1)c1ncn(CCN3CCCC3)c(=O)c1n2C | 1% | -2% | / | ? | ?
O=C(O)C1C2C=CC(O2)C1C(=O)Nc1ccc2c(c1)OCCO2 (configuration not stated) | 0% | -5% | -6% | -11 | 11µM*
CC(=O)OCC(=O)NCc1ccc2c(c1)OCO2 | 4% | -4% | 20µM* | ? | 10%
COc1ccc(OC)c(S(=O)(=O)N2CCC(C(=O)N3CCOCC3)CC2)c1 | ? | / | / | / | -15%
O=C(NCCc1ccccc1)c1ccc(Cl)nc1 | 3% | 1% | -14% | -100* | 11%
Cc1cc2oc(=O)cc(Cn3ncc(Cl)c(Cl)c3=O)c2cc1Cl | / | / | / | / | 0.079µM*
CCN(CC)c1ccc(/C=C2\C(=O)c3ccc(C(=O)O)cc3C2=O)cc1 | -5% | -3% | 2.8µM* | ? | 3.2µM*
CC1(C)Oc2ccc(C(=O)N3CCCCC3)cc2N(CC(=O)NCc2ccccc2)C1=O | 0% | -3% | -11% | 30 | ?
CCC(=O)N1CCc2cc(CNS(=O)(=O)c3ccccc3F)ccc21 | -6%[46 µM] | / | / | / | /
O=C(COc1ccccc1[N+](=O)[O-])N/N=C/c1cccs1 | ? | -2% | -8% | -96* | 0%
CCOC(=O)C(O)(CC(=O)c1ccc(OC)cc1)C(F)(F)F (configuration not stated) | -6% | 2% | -4% | -81* | ?
Cc1ccc(NC2=NCC(=O)N2Cc2ccc3c(c2)OCO3)c(C)c1 | -4% | -2% | -1% | -100* | -3%
Cc1c(C(=O)NC(C)c2ccccc2)sc2ncnc(N(C)C3CCCCC3)c12 (configuration not stated) | 14%[46 µM] | / | / | / | /
Cc1ccc(NC(=O)C2CCN(S(=O)(=O)c3c(C)noc3/C=C/c3ccco3)CC2)nc1 | ? | -3% | -22% | ? | ?
COc1ccc(Cl)cc1N(C(=O)Nc1cccc(Cl)c1)C1=NCC(C)S1 (configuration not stated) | -8% | 1% | -19% | -29 | -6%
C=CC1=C2C=C(C3CC3)N(Cc3ccccc3)C=C2C(=O)C(C)(OC(=O)c2ccco2)C1=O (configuration not stated) | -11%[9.22 µM] | 2%[11.4 µM] | -1% | / | 5%[13.5 µM]
Cc1cc(/C=C2\Cc3ccccc3C2=O)c(C)n1-c1ccccc1 | ? | -7% | ? | ? | 7.9µM*
SMILES | Lamin A splicing | 12-hLO inh | HPGD block | PNC inhibitor | ALDH1A1 block
Cc1cccc(OCCN2C(=O)C(=O)c3cc(C)ccc32)c1 | ? | / | / | / | 0.63µM*
Cc1ccc(-n2nc(C(=O)N3CCCCC3)c(=O)n(C)c2=O)cc1 | 9%[46 µM] | / | / | / | /
Cc1cc(C)cc(NC(=O)C(=O)NCC(c2cccnc2)N2CCN(c3ccccc3)CC2)c1 (configuration not stated) | 14%[46 µM] | / | / | / | /
CCCCOC(=O)Nc1ccc(C(N)=O)cc1 | -5% | 3% | -3% | ? | 11%
O=C(Nc1ccccc1N1CCN(C(=O)c2ccc(Cl)cc2)CC1)c1ccc2c(c1)OCO2 | 10% | -20% | ? | -102* | ?
CC(=O)c1ccc(S(=O)(=O)Nc2ccc(-c3cn4c(C)csc4n3)cc2)cc1 | -16%[46 µM] | / | / | / | /
Cc1occc1C(=O)Nc1cccc([N+](=O)[O-])c1 | 12% | -3% | -6% | 9 | 1%
CCCn1c(-c2ccc(F)cc2)nc2c(N3CCCN(Cc4ccccc4)CC3)nc(C)nc21 | / | -8% | ? | / | ?
CCOc1ccc(OCCCCOc2ccccc2C(C)=O)cc1 | ? | 0% | -20% | 82 | 3%
CC(C)=CCC/C(C)=C/CO/N=C1/[C@H]2O[C@@H]2[C@@H](O)[C@H]2[C@H]1CCn1c(=O)n(Cc3cc4c(cc3Cl)OCO4)c(=O)n12 | / | / | / | / | 18%[13.5 µM]
CCOC(=O)N1CCC(NC(=O)CCN2C(=O)COc3ccccc32)CC1 | -7% | 10% | -6% | -80* | 1%
O=C(Nc1ccc(Cl)cc1F)c1cc(S(=O)(=O)N2CCCCC2)ccc1F | 2% | -2% | -7% | 23 | 6%
Cc1ccc(O)c(C(=O)c2cnc3c(c2)COc2ccccc2-3)c1 | ? | 1% | 13µM* | ? | ?
CC(C)c1ccc(NC(=O)CCCN2C(=S)NC(C)(C)CC2C)cc1 (configuration not stated) | ? | / | / | / | 5µM*
CCOc1ccc(-c2c(C)nn3c(C)c(C(=O)NCCc4ccccc4)cnc23)cc1OCC | -8%[46 µM] | / | / | / | /
CC1(C)C(=O)C(c2ccccc2)=C2CN3C(=O)N(CCc4ccccc4)C(=O)C3(Cc3ccc(F)cc3)C=C21 (configuration not stated) | / | -1% | -13% | / | -8%
Cc1cc(C)cc(NCC(=O)Nc2c(C)cccc2C)c1 | -4% | 2% | -22% | -90* | ?
O=C(NCc1ccc2c(c1)OCO2)c1cccnc1Cl | / | / | / | / | 2%
CSc1nc(N)nc(SCC(=O)CC(=O)OC(C)C)c1C#N | 24% | -13% | -19% | 60 | -7%
O=C(NC(=S)Nc1ccc(O)cc1)c1ccccc1Cl | / | / | / | / | 18µM*
CCCCCCCN | / | -2% | -4% | / | -3%
Cc1cc(C)n2nc(SCC3COc4ccccc4O3)nc2n1 (configuration not stated) | -2% | -2% | 7.1µM* | 5 | -4%
CCOCCCNC(=O)c1ccc2c(c1)ncn2C1CCCC1 | ? | 2% | 18µM* | -23 | ?
O=C1CC(c2ccco2)Cc2nc(N3CCN(Cc4ccc5c(c4)OCO5)CC3)ncc21 (configuration not stated) | ? | -10% | ? | -28 | 18µM*
O=C1Nc2ccccc2N=C(c2ccccc2)C1Br (configuration not stated) | ? | / | / | / | 16µM*
CCN(CC)C(=O)c1ccc2c3c(cccc13)C(=O)N(CCc1ccc(OC)c(OC)c1)C2=O | ? | -2% | 18µM* | -13 | -9%
CCOC(=O)N/N=C/c1cn(Cc2ccc(Cl)cc2)c2ccccc12 | -11% | -1% | -5% | -105* | 2%

Screening results from PubChem BioAssay.
